Source: PubChem (National Center for Advancing Translational Sciences (NCATS))
EPAC1 antagonist = blocks human EPAC1 exchange factor; O95398; EPAC1 GEF assay, Rap1b-BODIPY-GDP exchange fluorescence; Potency, µM (highest dose often 115 µM), for the others: top-dose activity change, negative = inhibition, most hits filed as inhibitors; 360,000 compounds, 0.14% hits;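 also: plate controls were vehicle for no effect and positive control for full effect; nearly all actives have a fitted effect of over 50% in size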
EPAC2 antagonist = blocks human EPAC2 exchange factor; Q8WZA2; Potency, µM (highest dose often 114 µM), without a hit: top-dose activity, negative = inhibition, usual class: inhibitors; 360,000 compounds, 0.18% hits; EPAC2 GEF exchange of Rap1B-BODIPY-GDP, fluorescence; also: % is scaled to controls: 0 for no effect and ±100 for the full control effect; nearly all actives have a fitted effect of over 45% in size
EPAC2 ag = agonists of human EPAC2 (RAPGEF4); Potency, µM (titrated, usually from 154 µM), for the others: top-dose activation, actives largely listed as activators; EPAC2 activation, biochemical qHTS; response scale: 100% = 6.5 mM cAMP response; 360,000 compounds, 0.079% hits; Q8WZA2; also: nearly all actives have a fitted effect of over 50% in size
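Compounds were titrated in qHTS against a Rap1B-BODIPY-GDP (250 nM) complex with EPAC2 (100 nM) and GDP (50 uM). BODIPY-GDP release tracked at 480/540 nm over 30 min at room temperature, normalized to 6.5 mM cAMP.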
USP1 inh = USP1/UAF1 (human) deubiquitinase inhibition; O94782; 390,000 compounds, 0.23% hits; recombinant USP1/UAF1, Ub-Rhodamine cleavage fluorescence; AID 743255; Potency, µM (series often up to 57.1 µM), inactives show top-dose activity change, negative = inhibition, usual class: inhibitors; also: % is scaled to controls: 0 for no effect and ±100 for the full control effect; nearly all actives have a fitted effect of over 60% in size
Target sequence (O94782 whole entry, looked up): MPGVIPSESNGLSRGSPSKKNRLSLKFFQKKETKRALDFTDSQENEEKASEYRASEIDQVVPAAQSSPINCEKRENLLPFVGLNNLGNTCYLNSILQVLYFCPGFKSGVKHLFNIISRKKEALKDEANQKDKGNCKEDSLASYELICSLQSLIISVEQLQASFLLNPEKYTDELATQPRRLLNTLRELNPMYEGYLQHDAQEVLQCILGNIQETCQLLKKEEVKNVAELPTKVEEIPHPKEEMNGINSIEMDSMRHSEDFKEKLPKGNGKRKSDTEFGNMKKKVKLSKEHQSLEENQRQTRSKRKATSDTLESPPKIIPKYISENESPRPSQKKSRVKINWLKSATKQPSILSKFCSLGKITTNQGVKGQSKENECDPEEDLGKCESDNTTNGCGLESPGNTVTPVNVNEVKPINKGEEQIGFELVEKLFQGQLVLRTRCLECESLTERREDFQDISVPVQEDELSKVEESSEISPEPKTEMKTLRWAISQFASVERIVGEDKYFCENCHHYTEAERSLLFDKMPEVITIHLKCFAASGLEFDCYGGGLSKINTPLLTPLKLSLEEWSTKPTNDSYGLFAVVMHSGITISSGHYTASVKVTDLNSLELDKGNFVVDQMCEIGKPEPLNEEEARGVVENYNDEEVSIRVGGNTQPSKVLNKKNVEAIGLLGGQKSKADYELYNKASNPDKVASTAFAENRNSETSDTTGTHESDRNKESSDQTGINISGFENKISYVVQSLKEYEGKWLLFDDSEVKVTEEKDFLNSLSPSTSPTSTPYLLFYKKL
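In this screen, compounds sit with the deubiquitinase complex (1nM) for 15 min at room temperature before Ub-Rho is added at 150nM final. Fluorescence rise is then followed for 6 reads every 60 seconds.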
VDR inh = vitamin D3 receptor (human) inhibition. P11473. VDR-SRC2-3 peptide fluorescence polarization, 2 h. Potency, µM, inactives show max response, negative = inhibition, most hits filed as inhibitors. 400,000 compounds, 0.93% hits. AID 504847; also: % is scaled to controls: 0 for no effect and ±100 for the full control effect
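Fluorescence polarization assay measuring small-molecule disruption of VDR binding to the coregulator peptide SRC2-3. Compounds were pin-transferred (23 nl) into the reagent mix and incubated 2 h at room temperature before reading.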
EPAC1 ag = EPAC1 (human) agonism | EPAC1 agonist qHTS, biochemical assay; response scale: 100% = response to 6.5 mM cAMP | Potency, µM (series often up to 154 µM), without a hit: at the top dose activation, usual class: activators | 360,000 compounds, 0.073% hits | AID 720707; also: nearly all actives have a fitted effect of over 60% in size
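Compounds were pinned as a concentration titration into mixtures of EPAC1 (100 nM), BODIPY-GDP-loaded Rap1B (250 nM) and GDP (50 uM). After 5 min at room temperature, fluorescence was followed for 30 min; activity was scaled to 6.5 mM cAMP.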
VDR inh confirm = confirmation of human vitamin D receptor inhibitors | shares compounds with VDR inh | VDR-coactivator inhibition assay, qHTS confirmation | Potency, µM, most hits filed as inhibitors | 840 compounds, 89% hits | AID 602199
VDR FP fluor = confirmation of human VDR-coactivator binding inhibitors, fluorescein label | shares compounds with VDR inh | VDR-coactivator binding, fluorescein fluorescence polarization | Potency, µM (series often up to 57.1 µM), for inactives: at the highest dose activity change, negative = inhibition, usual class: inhibitors | 840 compounds, 48% hits | AID 602200
VDR bla reporter = inhibits human VDR in beta-lactamase reporter cells | AID 602202 | VDR beta-lactamase reporter cells, FRET ratio; cells co-treated with VDR agonist LG190178 | 840 compounds, 23% hits | Potency, µM (series often up to 46.1 µM), inactives show at the top dose activity change, negative = inhibition, most hits filed as inhibitors | shares compounds with VDR inh; also: % is scaled to controls: 0 for no effect and ±100 for the full control effect
VDR cytotox = counter-screen for vitamin D receptor inhibitors: cytotoxicity; shares compounds with VDR inh; cytotoxicity counter-screen, cell viability, qHTS; Potency, µM (doses to about 48.3 µM), for the others: top-dose activity change, negative = cytotoxicity, hits mostly cytotoxic; 840 compounds, 18% hits; AID 602204;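 also: plate controls were DMSO for no effect and high-concentration cycloheximide for full effect; nearly all actives have a fitted effect of over 75% in size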
An asterisk follows results filed as active; [ ] = dose if it differs, or a comment. An excerpt weighted towards active compounds, which were near 1.2% of everything screened. Calls follow the shape of the dose curve; as a rule, active = well fitted curve in the direction sought with a large enough effect; inconclusive = small, poorly fitted or top-dose-only effect, or another doubt; inactive = no such curve, though single readings can be large; an effect the other way counts as inactive or inconclusive. Potency is read from the fitted curve at half-maximal effect.

Screening CCCN1CNc2c(c(=O)[nH]c(=S)n2CCc2ccsc2)C1 returned VDR inh -9.2%.
For Cc1cccc(NC(c2ccc(O)cc2)c2ccc3ccc(C)nc3c2O)n1 (stereo unspecified) the results were EPAC1 antagonist inconclusive, EPAC2 antagonist -7.7%[57.1 µM], EPAC2 ag 11.0%, USP1 inh -10.2%, VDR inh 44.7µM*, EPAC1 ag 12.7%, VDR inh confirm 10.6*, VDR FP fluor inconclusive, VDR bla reporter 26.4% and VDR cytotox 0.4%.
For CCN(CC)c1ccc(NC(=O)c2ccccc2Br)cc1S(=O)(=O)Nc1ccccc1OC the results were EPAC1 antagonist 10.8%, EPAC2 antagonist -11.1%, EPAC2 ag 8.1%, USP1 inh -16.0%, VDR inh 22.4µM*, EPAC1 ag 10.4%, VDR inh confirm 2.99*, VDR FP fluor 2.82µM*, VDR bla reporter 21.9% and VDR cytotox 23.4%.
`CC[C@@H]1/C=C(\C)C[C@H](C)C[C@H](OC)[C@H]2O[C@@](O)(C(=O)C(=O)N3CCCC[C@H]3C(=O)O[C@H](/C(C)=C/[C@@H]3CC[C@H](Cl)[C@H](OC)C3)[C@H](C)[C@@H](O)CC1=O)[C@H](C)C[C@@H]2OC` gave VDR inh -1.6%.
For Cn1c(N)c(C(=O)Nc2ccc(-c3ccccc3)cc2)sc1=S the results were EPAC1 antagonist -17.1%, EPAC2 antagonist inconclusive, EPAC2 ag 17.6%, USP1 inh -17.1%, VDR inh inconclusive, EPAC1 ag 7.4%, VDR inh confirm 17.8*, VDR FP fluor 22.4µM*, VDR bla reporter inconclusive and VDR cytotox inconclusive.
CCOC(=O)c1c(C2COc3ccccc3O2)csc1NC(=O)c1ccco1 (stereo unspecified) was read as EPAC1 antagonist -5.7%, EPAC2 antagonist 7.2%, EPAC2 ag -1.4%, USP1 inh -13.0%, VDR inh inconclusive, EPAC1 ag 7.3%, VDR inh confirm inconclusive, VDR FP fluor 2.24µM*, VDR bla reporter -25.0% and VDR cytotox -4.3%.
`O=C1N=C(N2CCOCC2)S/C1=C/c1ccc(-c2ccccc2Cl)o1` gave EPAC1 antagonist -1.5%, EPAC2 antagonist 0.9%, EPAC2 ag 4.3%, USP1 inh -15.2%, VDR inh -14.2% and EPAC1 ag 2.6%.
Screening O=C(CSc1ccccc1)Nc1nnc(COc2ccc(Cl)cc2)s1 returned EPAC1 antagonist -16.7%, EPAC2 antagonist -8.8%, EPAC2 ag 16.3%, USP1 inh -6.5%, VDR inh 39.8µM*, EPAC1 ag -6.2%, VDR inh confirm 2.99*, VDR FP fluor inconclusive, VDR bla reporter 18.1% and VDR cytotox 23.7%.
O=C(O)c1cccc(-n2cccc2/C=N/O)c1 was read as EPAC1 antagonist -0.2%, EPAC2 antagonist 4.7%[57.1 µM], EPAC2 ag -4.6%, USP1 inh -13.0%, VDR inh 7.4% and EPAC1 ag -3.3%.
COc1ccc(NC=O)c(C(=O)CCNC(C)=O)c1 was read as VDR inh 1.3%.
`COc1cccc(/C=C/c2[nH]c(=O)[nH]c(=O)c2[N+](=O)[O-])c1O` gave EPAC1 antagonist -2.3%, EPAC2 antagonist 16.2%, EPAC2 ag 16.3%, USP1 inh -13.1%, VDR inh 22.4µM*, EPAC1 ag 2.6%, VDR inh confirm 21.2*, VDR FP fluor inconclusive, VDR bla reporter 13.9% and VDR cytotox 24.2%.
`Clc1cccc(-n2ncc3c(NCCCN4CCOCC4)ncnc32)c1` gave USP1 inh -36.0% and VDR inh 11.9%.
O=c1cc(-c2ccccc2)oc2c(O)c(O)ccc12 was read as VDR inh 12.6µM*, VDR inh confirm 20*, VDR FP fluor 25.1µM*, VDR bla reporter 23.1µM* and VDR cytotox inconclusive.
CCc1ccc([C@@H]2CC=C(C(=O)O)[C@H](c3ccccc3)N2S(=O)(=O)c2ccc(C)cc2)cc1 was read as EPAC1 antagonist -8.1%, EPAC2 antagonist -17.1%, EPAC2 ag 4.0%, USP1 inh -12.8%, VDR inh 0.1% and EPAC1 ag -20.4%.
`C[C@H](CCC(=O)NCC(=O)O)C1CC[C@H]2[C@H]3C(C[C@H](O)[C@]12C)[C@@]1(C)CC[C@@H](O)C[C@H]1C[C@H]3O` (stereo partly specified) gave VDR inh -13.2%.
`Cc1nc2c3cc(F)ccc3n(Cc3ccccc3)c2s1` gave EPAC1 antagonist 1.2%, EPAC2 antagonist -8.8%, EPAC2 ag 9.1%, USP1 inh -17.4%, VDR inh 50.1µM*, EPAC1 ag 11.7%, VDR inh confirm inconclusive, VDR FP fluor inconclusive, VDR bla reporter inconclusive and VDR cytotox 23.4%.
COc1ccc(C(=O)c2coc3c2C(=O)C(=O)c2ccccc2-3)cc1 was read as EPAC1 antagonist 4.0%, EPAC2 antagonist 7.5%, EPAC2 ag 9.1%, USP1 inh inconclusive, VDR inh inconclusive, EPAC1 ag -2.4%, VDR inh confirm 6.31*, VDR FP fluor 3.16µM*, VDR bla reporter inconclusive and VDR cytotox -6.4%.
For O=C(NNc1ccccc1[N+](=O)[O-])Nc1ccc(Cl)c(Cl)c1 the results were EPAC1 antagonist -26.3%, EPAC2 antagonist 6.6%, EPAC2 ag -10.8%, USP1 inh -24.3%, VDR inh -9.6% and EPAC1 ag 7.9%.
Screening CCOc1ccc(/C=C/C(=O)c2ccccc2)cc1 returned EPAC1 antagonist -4.0%, EPAC2 antagonist -0.3%, EPAC2 ag 9.8%, USP1 inh inconclusive, VDR inh inconclusive and EPAC1 ag 16.7%.
Screening Cc1ccc(CS(=O)(=O)c2ncc(Cl)c(C(=O)Nc3nnc(C(C)C)s3)n2)cc1 returned EPAC1 antagonist -29.8%, EPAC2 antagonist 2.8%, EPAC2 ag 6.8%, USP1 inh inconclusive, VDR inh 12.6µM*, EPAC1 ag -13.5%, VDR inh confirm 6.7*, VDR FP fluor 3.16µM*, VDR bla reporter 9.2µM* and VDR cytotox 18.4µM*.
